# Bioassay records as filed in PubChem.
# ugtP null kill: kills S. aureus RN4220 lacking UgtP; S. aureus RN4220 ugtP deletion, OD600 growth, 16 h; growth inhibition, % (concentration not given with the values); 0.54% of 330,000 active; AID 1259309; in the data active = growth inhibition above about 68%;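 note: plate controls were untreated wells for no effect and antibiotic for full effect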
# RN4220 kill: kills Staphylococcus aureus RN4220. inhibition, % (concentration not given with the values). AID 1259311. S. aureus RN4220 growth, OD600, 16 h. 0.33% of 330,000 active; in the data active = inhibition above about 85%;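 note: plate controls were untreated cells for no effect and reference antibiotic for full effect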
# SSB-PriA inh: K. pneumoniae PriA-SSBct interaction inhibition. AlphaScreen SSBct-PriA binding, biotinylated peptide. inhibition, % at 33 µM. 0.6% of 430,000 active. AID 1272365; in the data active = inhibition mostly above about 37%, no sharp cut-off; inactive = mostly below about 20%;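 note: plate controls were negative control peptide for no effect and reference peptide for full effect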
# An asterisk follows results filed as active; / = no result shown; + = active, no number; ! = a repeat was not active. An excerpt weighted towards active compounds, which were near 1% of everything screened.
SMILES,ugtP null kill,RN4220 kill,SSB-PriA inh
COc1ccc(-c2cn3c(C(=O)Nc4ccc5c(c4)OCCO5)csc3n2)cc1,/,/,+
COc1ccc(NC(=S)Nc2ccccc2)cc1,10.4,1.4,-9.5
O=C1C2C(C(=O)N1N=Cc1cc([N+](=O)[O-])ccc1O)C1C=CC2C12CC2 (stereo not drawn),81.4,93.1*,-10.8
COc1cc(OC)c(OC)cc1C=NNC(=O)c1cc(-c2cccn2C)n[nH]1,-10.5,3.4,25.0
O=C(CSC1=NNC(c2ccccn2)S1)Nc1ccccc1 (stereo not drawn),1.5,1.9,87.3*
O=C(CSc1cccc2cccnc12)NC(c1ccccc1)c1ccccc1,/,/,16.5
O=[N+]([O-])c1ccc(N2CCCCC2)cc1N1CCOCC1,4.3,4.4,26.8
COc1ccc(-c2nc3cc(C)ccn3c2NCc2ccc3c(c2)OCO3)cc1,4.0,-1.0,54.4*
Clc1nc(-c2ccccn2)n[nH]1,/,/,163.0*
COc1cc2ccccc2cc1C(=O)N(CCN(C)C)c1nc2ccc(Br)cc2s1,-17.3,-8.8,48.6*
CC1=NN(c2ccccc2)C(=O)C1N=Nc1ccccc1 (stereo not drawn),-14.9,1.0,30.8
CN(C)c1ccc(C(=O)Nc2nnc(-c3ccc(Cl)cc3)o2)cc1,1.3,10.7,-16.0
O=S(=O)(Nc1c(S(=O)(=O)c2ccccc2)c2nc3ccccc3nc2n1C1CCCCC1)c1ccccc1,-9.8,3.5,73.3*
O=C(CSc1nccn1Cc1ccc2c(c1)OCO2)Nc1ccc2c(c1)OCCO2,/,/,11.0
O=C(NCCn1ccn2nccc12)Nc1ccccc1Cl,/,/,-10.0
CCOC(=O)c1c(C)[nH]c(N=Nc2ccc(C)cc2C)c1C,8.4,-0.1,-5.0
CCc1ccc(Nc2n[n+](-c3ccccc3)c(-c3ccc(N(CC)CC)cc3)s2)cc1,56.5,74.6,-5.2
O=C(Cn1sc2ccccc2c1=O)NC12CC3CC(CC(C3)C1)C2,100.6*,105.9*,11.6
CCn1cc(C(=O)NN)c(=O)c2cc(F)c(N3CCCCC3)cc21,9.3,5.9,2.6
CC1CCN(CC(O)CN2c3ccccc3Sc3ccccc32)CC1 (stereo not drawn),1.0,-3.7,-9.2
CCOc1ccc(NC(=S)Nc2ccc3nccnc3c2)cc1,/,/,32.6
c1ccc(C[n+]2c(-c3ccccc3)csc2Nc2ccccc2)cc1,85.2*,-9.7,1.6
COc1ccc(N2CCN(C(=O)c3ccc(CS(=O)Cc4ccc(C)cc4)o3)CC2)cc1 (stereo not drawn),95.5*,-6.6,4.9
CC1=C(C(=O)OCC(Cl)(Cl)Cl)N2C(=O)C(NC(=O)Cc3ccccc3)C2SC1 (stereo not drawn),14.3,4.0,-0.8
N=C1SC(c2ccccc2)C(=O)N1c1nccs1 (stereo not drawn),/,/,-13.0
SMILES,ugtP null kill,RN4220 kill,SSB-PriA inh
COc1ccc(-c2nc(NC(=O)c3ccnn3C)sc2C)cc1,/,/,-1.0
Cc1nn(C2CCS(=O)(=O)C2)c2nc(-c3ccco3)cc(C(=O)O)c12 (stereo not drawn),/,/,-2.0
CC12CCC(CC1=NN=C1NC(=O)/C(=C\c3cccc(Br)c3)S1)C2(C)C (stereo not drawn),/,/,23.1
OCCN1CCN(CC(O)COc2ccc3c(c2)OCO3)CC1 (stereo not drawn),-2.7,2.7,4.9
COc1cn(CC(=O)NC2CCCC2)c(CSc2nnnn2C)cc1=O,/,/,-4.0
COC(=O)c1c(-c2ccc(OC)cc2)sc2ccc(OC)cc12,91.3*,0.2,-47.8
COC1=C(Nc2ccc(C)cc2)C(=O)c2ccccc2C1=O,24.4,32.2,90.1*
COc1cc(NC(=O)Nc2ccccc2OC)c(OC)cc1NC(=O)CN1CCCCC1,-6.3,5.8,37.7
COc1ccccc1-[n+]1c(C)cc(/C=C2\Sc3ccccc3N2C)cc1C,100.4*,99.9*,/
Cc1cccc(-n2c(O)c(C=C3C(c4ccccc4)=Nc4ccccc43)c(=O)[nH]c2=O)c1,/,/,3.5
O=C(NCc1cc(-c2ccccc2F)on1)[C@@H]1COc2ccccc2O1,/,/,-3.0
O=C(NCCN1CCN(c2ccccc2)CC1)c1ccccc1F,11.5,7.0,16.5
CN(C)CCN(C(=O)c1cccc(Cl)c1)c1nc2cc3c(cc2s1)OCCO3,/,/,-4.0
COc1cc(NS(=O)(=O)c2ccc3c(c2)CCCC3)ccc1N1CCCC1=O,/,/,10.0
O=C(CSc1ccc(F)cc1)NCC#CCOc1ccc2c(c1)OCO2,/,/,26.0
CCCCCn1c(NS(=O)(=O)c2ccccc2)c(S(=O)(=O)c2ccc(C)cc2)c2nc3ccccc3nc21,/,/,75.7*
COc1ccc(-c2cc3c(SCC(=O)Nc4ccc(F)cc4)nccn3n2)cc1,/,/,-2.0
CON=Cc1ccc(Sc2ccccc2N)c([N+](=O)[O-])c1,0.4,-0.5,52.1*
CCn1cc(C(=O)NCc2cccc(F)c2)c(=O)c2cc(F)c(N3CCN(C(=O)c4ccco4)CC3)cc21,46.2,18.2,-10.5
COc1ccc(OC)c(N)c1,-15.1,-3.8,74.3*
CCOC(=O)c1ccccc1NC(=O)CSc1nccn1Cc1ccc2c(c1)OCO2,/,/,43.0*
Cn1c(C(=O)Nc2nc(-c3ccccn3)cs2)cc2ccccc21,/,/,92.8*
CN(C)CCCN(C(=O)c1ccc(S(=O)(=O)N2CCc3ccccc32)cc1)c1nc2ccc(Cl)cc2s1,-11.2,-0.3,-2.0
O=C(NCc1cccs1)C(=O)NCC1(c2cccs2)CCCC1,/,/,-11.0
OC(CN1CCc2ccccc2C1)CN1c2ccccc2Sc2ccccc21 (stereo not drawn),/,/,54.0*
SMILES,ugtP null kill,RN4220 kill,SSB-PriA inh
CCn1c(SCC(=O)Nc2sc(-c3ccccc3)cc2C(N)=O)nc2sc3c(c2c1=O)CCC(C)C3 (stereo not drawn),/,/,1.0
Cc1ccc(CS/C(Nc2ccccc2C)=C(\C#N)C(N)=O)c(C)c1,95.1*,2.0,-1.6
Cc1cc(Cl)ccc1NC(=O)CCC(=O)NN=Cc1cc([N+](=O)[O-])ccc1O,4.0,10.9,3.5
CCCN1CCCc2cc(CCNC(=O)C(=O)NCc3cccs3)ccc21,/,/,22.0
CC(SCc1ccccc1)C(=O)Nc1ccc(F)cc1 (stereo not drawn),4.5,7.5,-10.1
CC(C)Nc1nc(-c2ccccn2)nnc1-c1ccccc1,/,/,154.5*
COc1ccc(OCCn2cnc(Cl)c2Cl)cc1,3.8,3.1,27.0
Cc1ccc(C(O)=C2C(=O)C(=O)N(CCN(C)C)C2c2ccccc2F)cc1 (stereo not drawn),/,/,-21.9
O=C(CSc1ccc(-c2ccccn2)nn1)Nc1ccccc1F,/,/,83.5*
Cn1c(/C=C/c2ccccc2)nc2ccccc2c1=O,-6.0,7.0,-5.9
CC(=O)c1ccc(O)c(CC=C(C)C)c1,5.1,6.9,-6.2
COc1ccc(C(N)=NOC(=O)CCc2ccccc2)cc1OC,/,/,-57.9
CCc1nnc(NS(=O)(=O)c2ccc(NC(=S)NC(=O)c3ccccc3)cc2)s1,74.2,17.8,-9.3
CCCS(=O)(=O)N1CCCc2ccc(NC(=O)c3ccco3)cc21,/,/,-1.0
O=C(Nc1cnc2ccccc2c1)C1CCN(c2ccc(-c3ccco3)nn2)CC1,/,/,-2.0
Clc1ccc(-c2nc(-c3ccccn3)no2)cc1Cl,3.0,12.6,-9.6
CCN1CCCc2cc(CCNC(=O)c3ccc(Br)o3)ccc21,/,/,+!
O=C(Nc1ccc2c(c1)OCO2)c1ccc(=O)n(Cc2cccc(F)c2)n1,/,/,17.0*
COc1cc(/C=C2\SC(=S)N(NS(=O)(=O)c3ccc(C)cc3)C2=O)cc(OC)c1OC,2.6,14.4,-2.1
Cc1ccccc1OCC(=O)NCCn1ccc(-c2ccncc2)n1,/,/,-4.0
O=C(CS(=O)(=O)c1ccc(Cl)cc1)Nc1nc(-c2ccncc2)cs1,/,/,5.0
O=C(/C=C/c1cccs1)Nc1nc(-c2ccccn2)cs1,/,/,66.0*
O=C1NC(=O)/C(=C/c2ccc(-c3cc(C(=O)O)ccc3Cl)o2)S1,3.5,6.0,-9.2
Cc1ccc(Oc2cc([N+](=O)[O-])cc3c2C(=O)Nc2ccccc2O3)cc1,91.1*,96.9*,14.1
COc1ccc2c(c1)C(=NNc1ccc(C(=O)O)cc1)c1cc(OC)ccc1-2,/,/,4.7
CCc1nc(C)cn1S(=O)(=O)c1ccc(Cl)c(Cl)c1Cl,-7.1,2.5,-12.2
